Measured values published in PubChem BioAssay (Tox21).
Inconclusive results are not listed. A number with no mark means an inactive call. Calls of active or inactive are those of the source. The call rests on the fitted dose curve; in most records, active means well fitted curve in the direction sought with a large enough effect in the repeat runs; inconclusive means weak or mixed curves; inactive means no such curve, though single readings can be large; an effect the other way counts as inactive or inconclusive.

Assay: A CellTox Green Cytotoxicity Assay to monitor cytotoxicity in HepG2 cells - 40 hour (AID 1224879); further: nearly all actives have a fitted effect of over 40% in size; further: potency means the concentration at half of the fitted maximal effect
Details: CellTox Green fluorescence; series mostly up to 76.8 µM; cytotoxicity increase: at the top concentration
Procedure, shortened: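 Read-out is fluorescence of a cyanine dye excluded from live cells that stains DNA of dead HepG2 cells, with signal proportional to cytotoxicity. Plates were read at 0, 8, 16, 24, 32 and 40 h after compound addition.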
On the % scale 0 is the no-effect control and ±100 the full control effect.

| SMILES | cytotoxicity increase | Potency |
| --- | --- | --- |
| CCCC(C)C(O)CC (stereo unspecified) | 0.289% | – |
| CC(=O)Nc1ccc(OCCOCCOc2ccc(NC(C)=O)cc2)cc1 | -7.1% [at 35.3 µM] | – |
| CC(C)OC(=O)C(C(=O)OC(C)C)=C1SC=CS1 | 2.18% [at 35.3 µM] | – |
| COC(=O)N/N=C/c1c[n+]([O-])c2ccccc2[n+]1[O-] | – | 23.9 µM (active) |
| CN1CCN(C(=O)C2CCCCC2)CC1 | -18.1% [at 35.3 µM] | – |
| C=CCCCCCCCCOC(C)=O | 4.78% | – |
| CC(=O)c1ccc2ccc3ccccc3c2c1 | 6.19% | – |
| CC(=O)c1c(C)cc(C(C)(C)C)cc1C | – | 38.9 µM (active) |
| C=CC(C)(CCC=C(C)C)OC(=O)C(C)C (stereo unspecified) | -16.2% | – |
| CCOC(=O)COc1ccc2c(C)c(CCN(CC)CC)c(=O)oc2c1Cl | -8.68% [at 35.3 µM] | – |
| O=C(OOC(=O)c1ccccc1)c1ccccc1 | 29.9% [at 35.3 µM] | – |
| COc1ccc(Cl)cc1C | -1.89% | – |
| Clc1ccc2c(c1)Nc1ccccc1S2 | -2.69% [at 35.3 µM] | – |
| CCN(CC)CC(=O)Oc1ccc(NC(C)=O)cc1 | -8.61% [at 35.3 µM] | – |
| N[C@H]1C(O)O[C@H](CO)[C@@H](O)[C@@H]1O (stereo partly specified) | 1.72% [at 35.3 µM] | – |
| O=C1Nc2ccccc2C1=O | -11.2% | – |
| CN(C)c1ccncc1 | -2.35% | – |

| SMILES | cytotoxicity increase | Potency |
| --- | --- | --- |
| CN(C)CCc1c[nH]c2ccc(C[C@H]3COC(=O)N3)cc12 | -3.17% [at 35.3 µM] | – |
| Cc1nnc(C(=O)NC(C)(C)c2nc(C(=O)NCc3ccc(F)cc3)c(O)c(=O)n2C)o1 | 28.4% [at 35.3 µM] | – |
| COC(=O)c1c(C)cc(O)c(C)c1O | 22.5% | – |
| CCCCS | 0.0484% | – |
| C[C@@H](CN1CC(=O)NC(=O)C1)N1CC(=O)NC(=O)C1 | 13.8% [at 35.3 µM] | – |
| CCOC(=O)[C@H](CCc1ccccc1)N[C@H]1CS[C@H](c2cccs2)CN(CC(=O)O)C1=O | -11.1% [at 35.3 µM] | – |
| CCCCOCCCC | 11.2% | – |
| N=C(N)N | 1.15% [at 35.3 µM] | – |
| CCCCC(CC)COC(=O)CC#N (stereo unspecified) | 6.47% | – |
| CC/C=C\CCCCCCCCCCOC(C)=O | -3.5% | – |
| Cc1ccc(OC(=O)CC(C)C)cc1 | 21.8% | – |
| O=P(O)(O)C(O)(Cc1cccnc1)P(=O)(O)O | -13.7% [at 35.3 µM] | – |
| CCN1CCN(C(=O)N[C@@H](C(=O)N[C@@H]2C(=O)N3[C@@H]2SC(C)(C)[C@H]3C(=O)O)c2ccccc2)C(=O)C1=O | -20.2% [at 35.3 µM] | – |
| COc1cc(C(=O)NC2CCCNC2)cc(OC)c1OC (stereo unspecified) | -42.8% [at 35.3 µM] | – |
| COc1cc2nc(N3CCN(C(=O)C4CCCO4)CC3)nc(N)c2cc1OC (stereo unspecified) | -8.71% [at 35.3 µM] | – |
| CC(C)C[P+](C)(CC(C)C)CC(C)C | 0.981% | – |

Assay: qHTS RealTime-Glo MT Cell Viability Assay in HEK293 cells - 0 hour (AID 1224880); further: top concentration of the series differs between compounds; nearly all actives have a fitted effect of over 45% in size
Details: RealTime-Glo luminescence; series mostly up to 76.8 µM; activity change, negative = cytotoxicity: at the top concentration
Procedure, shortened: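 Cells were seeded together with NanoLuc luciferase and a prosubstrate that viable cells reduce to a luciferase substrate. After a 5 h incubation at 37 C/5% CO2, compounds were added and luminescence was measured repeatedly during 40 h of treatment.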

| SMILES | activity change, negative = cytotoxicity |
| --- | --- |
| CCCC(C)C(O)CC (stereo unspecified) | 4.52% |
| CC(=O)Nc1ccc(OCCOCCOc2ccc(NC(C)=O)cc2)cc1 | 4.28% [at 35.3 µM] |
| CC(C)OC(=O)C(C(=O)OC(C)C)=C1SC=CS1 | -1.7% [at 35.3 µM] |
| COC(=O)N/N=C/c1c[n+]([O-])c2ccccc2[n+]1[O-] | -1.33% [at 35.3 µM] |
| CN1CCN(C(=O)C2CCCCC2)CC1 | -5.53% [at 35.3 µM] |
| C=CCCCCCCCCOC(C)=O | 4.15% |
| CC(=O)c1ccc2ccc3ccccc3c2c1 | 5.06% |
| CCCCCCCC(=O)N(C)C | -5.21% |
| CC(=O)c1c(C)cc(C(C)(C)C)cc1C | -12.3% |
| C=CC(C)(CCC=C(C)C)OC(=O)C(C)C (stereo unspecified) | -1.39% |
| CCOC(=O)COc1ccc2c(C)c(CCN(CC)CC)c(=O)oc2c1Cl | 5.49% [at 35.3 µM] |
| COc1ccc(Cl)cc1C | 15.2% |
| Clc1ccc2c(c1)Nc1ccccc1S2 | 6.19% [at 35.3 µM] |
| N[C@H]1C(O)O[C@H](CO)[C@@H](O)[C@@H]1O (stereo partly specified) | -0.652% [at 35.3 µM] |
| O=C1Nc2ccccc2C1=O | -3.18% |
| CN(C)c1ccncc1 | -1.52% |

| SMILES | activity change, negative = cytotoxicity |
| --- | --- |
| CN(C)CCc1c[nH]c2ccc(C[C@H]3COC(=O)N3)cc12 | 1.93% [at 35.3 µM] |
| Cc1nnc(C(=O)NC(C)(C)c2nc(C(=O)NCc3ccc(F)cc3)c(O)c(=O)n2C)o1 | 0.536% [at 35.3 µM] |
| COC(=O)c1c(C)cc(O)c(C)c1O | 2.55% |
| CCCCS | 7.87% |
| C[C@@H](CN1CC(=O)NC(=O)C1)N1CC(=O)NC(=O)C1 | -13.6% [at 35.3 µM] |
| CCOC(=O)[C@H](CCc1ccccc1)N[C@H]1CS[C@H](c2cccs2)CN(CC(=O)O)C1=O | -1.71% [at 35.3 µM] |
| CCCCOCCCC | 12.3% |
| N=C(N)N | -2.38% [at 35.3 µM] |
| C=CCON/C(CCC)=C1\C(=O)CC(C)(C)C(C(=O)OC)=C1O | -0.41% |
| CC/C=C\CCOC(=O)c1ccccc1 | -12.4% |
| CC/C=C\CCCCCCCCCCOC(C)=O | -1.56% |
| Cc1ccc(OC(=O)CC(C)C)cc1 | -2.15% |
| O=P(O)(O)C(O)(Cc1cccnc1)P(=O)(O)O | -3.35% [at 35.3 µM] |
| CCN1CCN(C(=O)N[C@@H](C(=O)N[C@@H]2C(=O)N3[C@@H]2SC(C)(C)[C@H]3C(=O)O)c2ccccc2)C(=O)C1=O | 0.347% [at 35.3 µM] |
| COc1cc(C(=O)NC2CCCNC2)cc(OC)c1OC (stereo unspecified) | 10% [at 35.3 µM] |
| COc1cc2nc(N3CCN(C(=O)C4CCCO4)CC3)nc(N)c2cc1OC (stereo unspecified) | -5.08% [at 35.3 µM] |

Assay: A CellTox Green Cytotoxicity Assay to monitor cytotoxicity in HEK293 cells - 32 hour (AID 1224881); further: nearly all actives have a fitted effect of over 40% in size; further: potency means the concentration at half of the fitted maximal effect
Details: CellTox Green fluorescence; series mostly up to 76.8 µM; cytotoxicity increase: at the top concentration
Procedure, shortened: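 Nonlytic real-time cytotoxicity: HEK293 + CellTox Green reagent plated, 5 h preincubation, pintool compound addition (23 nL in DMSO), 37 C for 40 h, fluorescence measured at successive time points.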

| SMILES | cytotoxicity increase | Potency |
| --- | --- | --- |
| CC(=O)Nc1ccc(OCCOCCOc2ccc(NC(C)=O)cc2)cc1 | -9.54% [at 35.3 µM] | – |
| CC(C)OC(=O)C(C(=O)OC(C)C)=C1SC=CS1 | 10% [at 35.3 µM] | – |
| COC(=O)N/N=C/c1c[n+]([O-])c2ccccc2[n+]1[O-] | – | 21.3 µM (active) |
| CN1CCN(C(=O)C2CCCCC2)CC1 | -2.4% [at 35.3 µM] | – |
| C=CCCCCCCCCOC(C)=O | 7.86% | – |
| CC(=O)c1ccc2ccc3ccccc3c2c1 | -17.3% | – |
| CN(C)CCCN(C)C | -0.385% [at 6.97 µM] | – |
| CCCCCCCC(=O)N(C)C | 1.56% | – |
| CC(=O)c1c(C)cc(C(C)(C)C)cc1C | – | 24.5 µM (active) |
| CCOC(=O)COc1ccc2c(C)c(CCN(CC)CC)c(=O)oc2c1Cl | -4.99% [at 35.3 µM] | – |
| O=C(OOC(=O)c1ccccc1)c1ccccc1 | 15.5% [at 35.3 µM] | – |
| Clc1ccc2c(c1)Nc1ccccc1S2 | 0.662% [at 35.3 µM] | – |
| N[C@H]1C(O)O[C@H](CO)[C@@H](O)[C@@H]1O (stereo partly specified) | -4.8% [at 35.3 µM] | – |
| O=C1Nc2ccccc2C1=O | 22.4% | – |
| CN(C)c1ccncc1 | -11.4% | – |
| CN(C)CCc1c[nH]c2ccc(C[C@H]3COC(=O)N3)cc12 | 2.02% [at 35.3 µM] | – |
| Cc1nnc(C(=O)NC(C)(C)c2nc(C(=O)NCc3ccc(F)cc3)c(O)c(=O)n2C)o1 | 22.8% [at 35.3 µM] | – |
| CCOC(=O)[C@H](CCc1ccccc1)N[C@H]1CS[C@H](c2cccs2)CN(CC(=O)O)C1=O | 3.09% [at 35.3 µM] | – |
| N=C(N)N | 22% [at 35.3 µM] | – |
| C=CCON/C(CCC)=C1\C(=O)CC(C)(C)C(C(=O)OC)=C1O | 0.856% | – |
| CCCCC(CC)COC(=O)CC#N (stereo unspecified) | -5.34% | – |
| CC/C=C\CCCCCCCCCCOC(C)=O | 3.05% | – |
| Cc1ccc(OC(=O)CC(C)C)cc1 | 20.4% | – |
| O=P(O)(O)C(O)(Cc1cccnc1)P(=O)(O)O | -14.8% [at 35.3 µM] | – |
| COc1cc(C(=O)NC2CCCNC2)cc(OC)c1OC (stereo unspecified) | -1.64% [at 35.3 µM] | – |
| COc1cc2nc(N3CCN(C(=O)C4CCCO4)CC3)nc(N)c2cc1OC (stereo unspecified) | -11.7% [at 35.3 µM] | – |
